Bioassay records from PubChem BioAssay.
HEK cytotox: Cytotoxic Profiling in HEK 293 Cell Line of Diverse Libraries Using Quantitative High-Throughput Screening | Potency, µM (highest dose often 115 µM), inactives show at the highest dose activity change, negative = cytotoxicity, most hits filed as inhibitors | HEK 293 viability, ATP luminescence (CellTiter-Glo), 48-72 h | 6.6% of 94,000 active; also: potency is read from the fitted curve at half-maximal effect; nearly all actives have a fitted effect of over 60% in size
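Read-out: CellTiter-Glo ATP luminescence. Cells: HEK 293, 250 cells/well. Exposure: 48 or 72 hr, 37 degree Celsius.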
IP6K1 inh: Primary qHTS assay for small molecule inhibitors of Inositol hexaphosphate kinase 1 (IP6K1); IP6K1 kinase, ADP-Glo luminescence, 2 h; stronger effect = lower value; AID 1645851, 2021; 0.81% of 140,000 active; activity change, % (series mostly up to about 58 µM); Inositol hexakisphosphate kinase 1 (Homo sapiens), Q92551; in the data active = activity change below about -25%
Target sequence (Q92551 whole entry, looked up): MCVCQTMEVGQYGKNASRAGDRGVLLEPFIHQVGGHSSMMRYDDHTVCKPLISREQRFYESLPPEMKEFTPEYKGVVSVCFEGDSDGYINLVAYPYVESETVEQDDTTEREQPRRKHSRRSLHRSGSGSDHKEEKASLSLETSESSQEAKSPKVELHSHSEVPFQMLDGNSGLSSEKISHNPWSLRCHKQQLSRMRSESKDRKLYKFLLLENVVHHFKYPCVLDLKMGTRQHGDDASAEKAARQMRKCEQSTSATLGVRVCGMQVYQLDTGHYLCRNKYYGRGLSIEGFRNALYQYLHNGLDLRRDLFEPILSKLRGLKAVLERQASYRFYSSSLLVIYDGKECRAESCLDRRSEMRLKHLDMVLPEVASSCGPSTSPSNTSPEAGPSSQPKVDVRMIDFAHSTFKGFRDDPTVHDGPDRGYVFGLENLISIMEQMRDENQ
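ADP-Glo luminescence measures ADP made by human IP6K1 during a 2 h RT reaction with ATP/IP6 (mix at 1.3 mM/130 uM); top library doses 57.5 and 19.1 uM final.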
SNCA expr inhib: Primary qHTS assay for inhibitors of alpha-synuclein gene (SNCA) expression; HEK-293 SNCA-luciferase knock-in, luminescence, 24 h; Potency, µM (highest dose often 57.2 µM), inactives show at the top dose activity change, negative = inhibition, usual class: inhibitors; 0.17% of 140,000 active;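 also: potency is read from the fitted curve at half-maximal effect; plate controls were DMSO cells for no effect and cell-free wells for full effect; nearly all actives have a fitted effect of over 45% in size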
Luciferase inh: Firefly luciferase inhibition profiling of diverse chemical library using quantitative high-throughput screening; purified P. pyralis luciferase, luminescence, biochemical; Potency, µM (top dose mostly 115 µM), most hits filed as inhibitors; 2.5% of 76,000 active; AID 1347043, 2019; also: potency is read from the fitted curve at half-maximal effect; nearly all actives have a fitted effect of over 65% in size
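Biochemical qHTS: compound (6-point titration) added to 10uM D-luciferin plus 10uM ATP in Tris acetate pH 7.5 buffer with Mg, Tween-20 and BSA, then purified enzyme at 10nM; light output imaged.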
NIH3T3 tox: Cytotoxic Profiling in NIH 3T3 Cell Line of Diverse Libraries Using Quantitative High-Throughput Screening; NIH 3T3 viability, CellTiter-Glo ATP luminescence, 48-72 h; Potency, µM (highest dose often 96.7 µM), for the others: at the top dose activity change, negative = cytotoxicity, hits mostly inhibitors; 4.3% of 94,000 active; AID 1345082, 2018; also: potency is read from the fitted curve at half-maximal effect; nearly all actives have a fitted effect of over 55% in size
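Cytotoxicity is measured as loss of cellular ATP: NIH 3T3 cells (400/well) are exposed to compound for 48 or 72 hr at 37 °C, then CellTiter-Glo luminescence is imaged after 10 min at room temperature.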
HEK293 viab: GF-AFC viability counterscreen for inhibitors of alpha-synuclein gene (SNCA) expression; 0.12% of 150,000 active; HEK-293-SNCA-luc viability, GF-AFC fluorescence, 24 h; Potency, µM (highest dose often 57.1 µM), for inactives: at the highest dose activity change, negative = cytotoxicity, actives largely listed as cytotoxic; AID 1671193, 2021;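 also: potency is read from the fitted curve at half-maximal effect; 0% = DMSO-treated cells and -100% = medium-only wells without cells; nearly all actives have a fitted effect of over 30% in size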
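Cytotoxicity counterscreen: after 24 h compound treatment of genome-edited SNCA-luciferase HEK-293 cells, live-cell protease substrate GF-AFC read by fluorescence after 30 min; activity scaled between DMSO (0%) and medium-only (-100%), curves Hill-fitted.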
Active calls of the source: *; i = inactive; u = inconclusive; x = no result shown; [ ] = remark or other dose. An excerpt weighted towards active compounds, which were near 7.3% of everything screened. Unless noted, calls follow the shape of the dose curve; as a rule, active = well fitted curve in the direction sought with a large enough effect; inconclusive = small, poorly fitted or top-dose-only effect, or another doubt; inactive = no such curve, though single readings can be large; an effect the other way counts as inactive or inconclusive. Unless noted, % is scaled to controls: 0 for no effect and ±100 for the full control effect.

SMILES	HEK cytotox	IP6K1 inh	SNCA expr inhib	Luciferase inh	NIH3T3 tox	HEK293 viab
COc1ccc(-c2cnc3[nH]cc(CC(=O)NCCN(C)C)c3c2)cc1	100µM*	-16	47%[87.6 µM]	i	50µM*	3%[87.6 µM]
Cc1ccc(-c2cccc(CN3CCCC3C(=O)NC3CCCCC3)c2)cc1Cl (configuration not stated)	-25%	14	x	x	-23%	x
O=C1CCN(S(=O)(=O)c2ccccc2)CCCN(C(=O)CN2CCCCCC2)CCN1	-3%	6	8%	i	-16%	-1%
CCOC(=O)c1ccc(NC(=O)Cn2c(N3CCN(c4ccccc4)CC3)nc(C)cc2=O)cc1	40µM*	15	-25%	i	32µM*	-16%
O=C1NC2(CCCN(Cc3ccsc3)C2)COc2ccccc21 (configuration not stated)	79µM*	20	-11%[87.6 µM]	i	40µM*	5%[87.6 µM]
Cn1c(=O)oc2cc(S(=O)(=O)N3CCc4c(nc[nH]c4=O)C3)ccc21	-18%	-2	5%	i	i	-8%
CC(C)[C@@H]1CN(C(=O)c2cc(N3CCCCC3)ccc2Cl)C[C@H]1N(C)C	40µM*	9	-14%	i	u	-11%
Cc1nn2c(c1-c1ccccc1OCc1ccccc1)N(Cc1ccc(OCC(=O)O)cc1)CCC2	-14%	0	-5%	i	25µM*	4%
COc1ccc(Nc2ccnc(N3CCN(C(=O)NC4CCCC4)CC3)n2)cc1	45µM*	-9	-10%	x	u	0%
COc1ccc(NC(=O)c2ccc3snnc3c2)cc1OC	x	7	145%	x	x	3%
O=C(c1ccccc1)N1CC2(C1)C(=O)Nc1ccccc12	0%[172 µM]	-13	17%[87.6 µM]	x	2%[138 µM]	-1%[87.6 µM]
CN1CCCCCCN(C(=O)CC2CCCC2)[C@H]2CCC[C@H]2C1=O	-22%	9	2%	i	-23%	-5%
O=C(Nc1ccsc1)N[C@H]1C[C@H]2C(=O)NC[C@@H](CCC(=O)N3CCN(c4ccccn4)CC3)N2C1	3%	-1	6%	i	-25%	-1%
CCC(=O)N1CC(N(Cc2ccccc2)C2CCOCC2)C1	-7%	-14	2%	x	i	16%
CC1(C)[C@H]2CC[C@@H](CNC(=O)c3ccc4ccccc4n3)[C@@H]1C2	u	2	7%[87.6 µM]	i	89µM*	10%[87.6 µM]
COc1ccc(C(=O)N2CCCN(c3cc(-c4ccc(OC)cc4)[nH]n3)CC2)cc1	u	3	6%	i	-27%	-10%
O=C(c1ccnc(-c2ccccc2-c2ccccc2)c1)N1CCCC1	u	-6	-20%	i	35µM*	4%
C#CCNC[C@@H]1C=C(C)[C@H](Cc2nnc(Cc3c[nH]c4ccccc34)o2)C[C@H]1C(C)C	50µM*	-12	u	i	u	u
CN(Cc1ccccc1)C(=O)C[C@@H]1CCNC[C@@H]1Cc1cc(CN(C)c2ccccc2)on1	u	6	-12%	i	79µM*	-16%
O=C1NC2(CCN(Cc3ccc(F)cc3)C2)Oc2ccccc21 (configuration not stated)	u	13	37%[87.6 µM]	i	-20%[138 µM]	-2%[87.6 µM]
